Screens deposited in PubChem BioAssay by several laboratories.
tim23-1 inh = growth inhibitors of tim23-1 mutant yeast | S. cerevisiae tim23-1 growth, BacTiter-Glo luminescence, 24 h | inhibition, % at 20 µM | actives 1.3% (n = 330,000);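 active means growth inhibition of the mutant yeast at or above 50%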;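 further: temperature-sensitive mutant grown at 25 °C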
SKKanGAS inh = inhibitors of SKKanGAS S. pyogenes growth in kanamycin (SK-promoter or general growth effect). BacTiter-Glo, 6 h. inhibition, % at 7.5 µM. actives 1.3% (n = 300,000);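 active means mean replicate score, as percent of positive control median, at least 50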;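 further: strain carries kanamycin resistance gene driven by streptokinase promoter and grows in 40 µg/ml kanamycin; loss of luminescence reflects streptokinase promoter inhibition or plain growth inhibition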
TIM10 inh = inhibits growth of TIM10 yeast strain | S. cerevisiae TIM10 strain growth, BacTiter-Glo luminescence, 24 h | inhibition, % at 10 µM | actives 1.4% (n = 330,000) | AID 463195;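 active means inhibition of 40% or more at the single tested concentration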;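 further: wild-type TIM10 isogenic control strain grown at permissive 25 °C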
NALP3 yeast inh = blocks the NALP3 inflammasome reconstituted in yeast; inhibition, % at 10 µM; Yeast reconstituted NLRP3/ASC/caspase-1, beta-gal luminescence, 24 h; actives 0.39% (n = 330,000);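 active means inhibition of 50% or more; inactive means inhibition below 50%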
tim10-1 inh = growth inhibitors of tim10-1 mutant yeast; S. cerevisiae tim10-1 ts strain growth, BacTiter-Glo, 24 h; inhibition, % at 20 µM; actives 2.2% (n = 330,000); AID 463190;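 active means inhibition of at least 40%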;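 further: mutant grown at 25 °C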
tim10-1 confirm = confirmation of tim10-1 mutant yeast growth inhibitors; S. cerevisiae tim10-1 ts strain growth, BacTiter-Glo, 24 h; actives 56% (n = 7,400); inhibition, % at 20 µM; shares compounds with tim10-1 inh; AID 463213;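 active means inhibition of yeast growth at or above a set limit in either of two repeat tests at 20 µM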;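 further: tim10-1 mutant grown at permissive 25 °C to find synthetic lethal compounds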
tim10 confirm = confirmation of TIM10 yeast growth inhibitors. S. cerevisiae tim10 strain growth, BacTiter-Glo luminescence, 24 h. actives 63% (n = 4,600). AID 463215. shares compounds with TIM10 inh. inhibition, % at 10 µM;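 active means inhibition of yeast growth at or above a set limit in either of two replicates at 10 µM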; further: this counterscreen used the strain with wild-type TIM10
tim23-1 confirm = confirmation of tim23-1 mutant yeast growth inhibitors; shares compounds with tim23-1 inh; S. cerevisiae tim23-1 growth, BacTiter-Glo luminescence, 24 h; inhibition, % at 20 µM; actives 83% (n = 4,400); AID 463218;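 active means inhibition above about 39% in either of two replicate wells at 20 µM, limit read from the data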;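 further: temperature-sensitive tim23-1 mutant grown at 25 °C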
Hits are given with their value; . = inactive; / = no result shown. Only some compounds are listed: those with a hit (about 4.6% of all), similar ones and a draw of the others.

SMILES	tim23-1 inh	SKKanGAS inh	TIM10 inh	NALP3 yeast inh	tim10-1 inh	tim10-1 confirm	others
O=C(Nc1cccc(C(F)(F)F)c1)c1cccn(Cc2ccc3c(c2)OC(F)(F)O3)c1=O	.	.	43.9	.	48.8	.	tim10 confirm=34.9
CCOC(=O)N(c1ccccc1)P1(=S)OCCO1	.	.	.	.	.	/
Cc1cccc(-n2c(/C=C/c3ccc([N+](=O)[O-])o3)nc3ccccc3c2=O)c1	.	.	47.2	.	57.4	51.4	tim10 confirm=.
CC1C(OC(=O)CCC(=O)NC(C)(C)CO)O[C@H]2OC3(C)CC[C@H]4[C@H](C)CCC1C24OO3 (stereo partly specified)	.	.	.	.	.	/
O=c1c2ccccc2nc(/C=C/c2ccc([N+](=O)[O-])o2)n1-c1ccc(O)cc1	.	.	.	.	.	/
CN1C(C(=O)N2CCC3(CC2)OCCO3)=CC(c2ccc(F)cc2)=NS1(=O)=O	.	.	.	.	.	/
COC(=O)C[C@]1(C(=O)OC)CN(C#N)N(c2ccc(Cl)cc2)C12c1ccccc1-c1ccccc12	.	.	.	.	46.3	.
CN(C)c1ccc(-[n+]2c(-c3ccccc3)cc(-c3ccccc3)cc2-c2ccccc2)cc1	.	.	.	.	51.8	37.2
O=C(O)c1ccccc1-c1ccc(C=C2C(=O)N(c3ccccc3)C(=S)N(c3ccccc3)C2=O)o1	.	.	.	.	43.0	38.7
Cc1cc(OC(=O)CCNC(=O)OC(C)(C)C)c2c3c(c(=O)oc2c1)CCC3	.	.	.	.	44.7	38.8
COC(=O)C1=C(c2ccc(-c3ccccc3)c(F)c2)C[C@@H]2CC[C@H]1N2C(=O)NCCOc1ccccc1Cl	.	/	.	.	.	/
CN(C)C1(c2nnnn2CCOC(=O)Nc2ccc(Cl)cc2)CCCCC1	.	.	.	.	40.9	37.0
N=C(N)c1c(O)n(C2CCCCC2)c(=O)n(C2CCCCC2)c1=O	65.8	.	.	.	54.0	33.2	tim23-1 confirm=52.3
O=C1/C(=C/c2ccccc2)C[C@@]2(O)[C@H]3Cc4ccc(O)c5c4[C@@]2(CCN3CC2CC2)C1O5 (stereo partly specified)	.	/	.	.	.	/
O=C1CN=C(c2ccccc2)c2cc(Br)ccc2N1Cc1cc(=O)n2ccccc2n1	.	.	.	.	40.7	.
COc1ccc(-n2nc(C(=O)NCC(=O)N3CCC4(CC3)OCCO4)c3ccccc3c2=O)c(OC)c1	.	.	.	.	.	/
O=C(COc1ccc(Br)cc1)N1CCN(Cc2ccc3c(c2)OCO3)CC1	.	.	.	.	.	/
Cc1ccc(-c2cc(-c3ccc(C)cc3)[n+](-c3ccccc3)c(-c3ccc(C)cc3)c2)cc1	.	.	.	.	42.7	.
CCN(CC)C(=O)c1ccc(NC(=O)CCCSc2ccccc2)cc1	.	.	.	.	.	/
CCOC(C(=O)OCCCN(CC)CC)(c1ccccc1)c1ccccc1	.	.	.	.	.	/
NCc1cc(=O)[nH]o1	.	/	.	.	.	/
CCCCn1c(O)c(C=NC2CC3CCC2(C)C3(C)C)c(=O)[nH]c1=O (stereo unspecified)	.	.	.	.	55.3	40.0
CN(C)C(=O)Oc1ccc2c(c1)O/C(=C\c1cccc(Cl)c1)C2=O	.	.	.	.	40.7	31.8
C[C@H]1[C@H](OC(=O)CCC(=O)NCc2ccc(C(=O)O)cc2)O[C@@H]2O[C@@]3(C)CC[C@H]4[C@H](C)CC[C@@H]1C24OO3	.	.	.	.	43.1	.
COc1ccc(-c2nc3ccc(C(=O)N4CCC5(CC4)OCCO5)cc3nc2-c2ccc(OC)cc2)cc1	.	.	.	.	.	/
SMILES	tim23-1 inh	SKKanGAS inh	TIM10 inh	NALP3 yeast inh	tim10-1 inh	tim10-1 confirm	others
COc1ccc(N2C(=O)CC(N3CC=C(c4ccccc4)CC3)C2=O)cc1 (stereo unspecified)	.	.	.	.	42.5	.
O=c1ccc2cc(O[C@@H]3O[C@@H](CO)[C@H](O)[C@@H](O)[C@@H]3O)c(O)cc2o1	.	.	.	.	.	/
COCCCn1c(N)c(C(=O)Nc2ccccc2)c2nc3ccccc3nc21	.	49.7	.	.	48.3	.
Cn1c(O)c(C=NC2CC3CCC2(C)C3(C)C)c(=O)[nH]c1=O (stereo unspecified)	.	/	.	.	.	/
Cc1[nH]n(-c2ccccc2)c(=O)c1C(c1ccc([N+](=O)[O-])cc1)c1c(C)[nH]n(-c2ccccc2)c1=O	.	.	46.2	.	55.6	43.8	tim10 confirm=33.0
C=CC[C@@H](CC/C=C/C=C/CC/C=C\[C@@H]1CSC([C@@H]2C[C@@H]2C)=N1)OC	.	/	.	.	.	/
CCN(CC)C(=O)c1ccc(NC(=O)Nc2ccccc2F)cc1	65.7	70.7	42.2	.	56.2	68.2	tim10 confirm=40.0;tim23-1 confirm=63.6
O=C(Nc1ccc(C(F)(F)F)cc1)c1cccn(Cc2ccc3c(c2)OC(F)(F)O3)c1=O	.	.	.	.	45.8	.
COC(=O)C1=C(c2ccc(C(C)=O)cc2)C[C@@H]2CC[C@H]1N2C(=O)N1CCC(O)CC1	.	/	.	.	.	/
O=c1c(C=NCc2cccs2)c(O)n(C2CCCCC2)c(=O)n1C1CCCCC1	.	.	.	.	.	/
Cc1cc(OC(=O)CCCNC(=O)OC(C)(C)C)c2c3c(c(=O)oc2c1)CCC3	.	.	.	.	.	/
COC(=O)[C@@H]1[C@@H](C(=O)OC)C2(c3ccccc3-c3ccccc32)N(c2ccc(Cl)cc2)N1C#N	.	.	.	.	.	/
COc1ccc2[nH]c(C)c(CCNCc3cc(OC)c4c(c3)OCO4)c2c1	.	/	.	.	.	/
CN1CCc2cccc(Cl)c2CC1	.	/	.	.	.	/
CCN(CC)C(=O)c1ccc(NC(=S)NC(=O)CCc2ccccc2)cc1	.	.	.	.	42.1	.
CC(C)(O)[C@H]1O[C@H]2CC[C@@]3(C)[C@@](O)(CC[C@H]4Cc5c([nH]c6ccccc56)[C@@]43C)C2=CC1=O	.	.	.	.	47.3	41.0
Nc1c(C(=O)OCc2ccccc2)c2nc3ccccc3nc2n1Cc1cccs1	.	56.3	.	.	45.2	.
CCN(CC)CCCOC(=O)C(OC(C)C)(c1ccccc1)c1ccccc1	.	.	.	.	42.0	.
Clc1ccc(CCC(Cn2ccnc2)Sc2c(Cl)cccc2Cl)cc1 (stereo unspecified)	.	/	.	.	.	/
c1ccc(-c2cc(-c3ccccc3)[n+](-c3ccccc3)c(-c3ccccc3)c2)cc1	.	.	.	.	.	/
CCOC(=O)N(c1ccccc1)P1(=S)OCC(C)O1 (stereo unspecified)	.	.	.	.	50.0	.
